This is an account of results in PubChem BioAssay (NCATS).

Results filed as inconclusive are left out. Entries that show only a call come without a potency. Activity calls are given as the source filed them. Calls follow the shape of the full dose curve; tested in HEK293 reporter line.
Potency is read from the fitted curve at half-maximal effect.

A short description of one test: qHTS for Inhibitors of the Functional Ribonucleoprotein Complex (vRNP) of Lassa (LASV) Arenavirus: LASV Primary Screen - GLuc reporter signal (AID 1347082). Also: nearly all actives have a fitted effect of over 60% in size. As to conditions: LASV minigenome vRNP, Gaussia luciferase reporter; series mostly up to 57.5 µM.
For the molecule `CCN(CC)C(=O)[C@@H]1C=C2c3cccc4[nH]cc(c34)C[C@H]2N(C)C1`, the Potency result is “inactive”.

Consider `Nc1cc(C(Cl)=C(Cl)Cl)c(S(N)(=O)=O)cc1S(N)(=O)=O`, for which the Potency result was “inactive”.

Consider `CCOC(=O)c1ccc(N)cc1`, for which the Potency result was “inactive”.

Regarding `Nc1ncn([C@H]2C[C@H](O)[C@@H](CO)O2)c(=O)n1`, the Potency result is “inactive”.

Turning to `CN(C)C(=O)COC(=O)Cc1ccc(OC(=O)c2ccc(N=C(N)N)cc2)cc1`, the Potency entry was “inactive”.

With `C#CC(O)(C=CCl)CC` (configuration not stated), the Potency entry was “inactive”.

`N#C[C@H]1C[C@H]2C[C@@H]2N1C(=O)[C@@H](N)C12CC3CC(CC(O)(C3)C1)C2`: the Potency entry is “inactive”.

Regarding `COCC(=O)Nc1c(I)c(C(=O)NCC(O)CO)c(I)c(C(=O)N(C)CC(O)CO)c1I` (configuration not stated), the Potency result was “inactive”.

Take `O=C(O)Cc1ccc(-c2ccccc2)cc1`: the Potency result is “inactive”.

For `CCCC(=O)O[C@]1(C(=O)CO)CC[C@H]2[C@@H]3CCC4=CC(=O)CC[C@]4(C)[C@H]3[C@@H](O)C[C@@]21C`, the Potency result is “inactive”.

Take `Nc1nc(Cl)nc2c1ncn2[C@H]1C[C@H](O)[C@@H](CO)O1`: the Potency result was “inactive”.

Consider `CN(C)CCc1c[nH]c2cccc(OP(=O)(O)O)c12`, for which the Potency entry was “inactive”.

For the molecule `C=CC[C@@H]1C=C(C)C[C@H](C)C[C@H](OC)[C@H]2O[C@@](O)(C(=O)C(=O)N3CCCC[C@H]3C(=O)O[C@H](C(C)=C[C@@H]3CC[C@H](O)[C@H](OC)C3)[C@@H](C)[C@@H](O)CC1=O)[C@@H](C)C[C@@H]2OC`, the Potency result was “inactive”.

With `O=C(NCC1CCCCN1)c1cc(OCC(F)(F)F)ccc1OCC(F)(F)F` (configuration not stated), the Potency result is “inactive”.

With `CC(C)Cc1ccc(C(C)C(=O)O)cc1` (configuration not stated), the Potency entry is “inactive”.

For the molecule `Cc1cc(O)c2ccccc2c1O`, the Potency entry is “inactive”.

Turning to `CCCCCCNC(=O)n1cc(F)c(=O)[nH]c1=O`, the Potency entry is “inactive”.

`Cc1cccc(C)c1OCC(=O)N[C@@H](Cc1ccccc1)[C@@H](O)C[C@H](Cc1ccccc1)NC(=O)[C@H](C(C)C)N1CCCNC1=O`: the Potency entry was “inactive”.

For `CN(C)c1ccc2nc3ccc(=[N+](C)C)cc-3sc2c1`, the Potency is 9680 nM (active).

For the molecule `COc1cc(C)nc(-n2nc(C)cc2OC)n1`, the Potency entry is “inactive”.

Regarding `COc1cc2nc(Cl)nc(N)c2cc1OC`, the Potency entry was “inactive”.

For the molecule `Nc1ccc(C(=O)Nc2ccccc2N)cc1`, the Potency entry was “inactive”.

Regarding `CCCCOC(=O)c1ccc(N)cc1`, the Potency entry was “inactive”.

`CNC(=O)c1ccccc1Sc1ccc2c(/C=C/c3ccccn3)n[nH]c2c1`: the Potency entry is “inactive”.

Consider `Cc1ccccc1C(=O)Nc1ccc(C(=O)N2CCCC(N(C)C)c3ccccc32)cc1` (configuration not stated), for which the Potency result is “inactive”.

On to `O=C1CN(/N=C/c2ccc([N+](=O)[O-])o2)C(=O)N1`, for which the Potency entry is “inactive”.

With `CC(C=CC1=C(C)CCCC1(C)C)=CC=CC(C)=CC(=O)O`, the Potency result is “inactive”.

`COc1cc(C(=O)NS(=O)(=O)c2ccccc2C)ccc1Cc1cn(C)c2ccc(NC(=O)OC3CCCC3)cc12`: the Potency entry is “inactive”.

For `Cc1c(N)nc([C@H](CC(N)=O)NC[C@H](N)C(N)=O)nc1C(=O)N[C@H](C(=O)N[C@H](C)[C@@H](O)[C@H](C)C(=O)N[C@H](C(=O)NCCc1nc(-c2nc(C(=O)NCCCCN=C(N)N)cs2)cs1)[C@@H](C)O)[C@@H](O[C@@H]1O[C@@H](CO)[C@@H](O)[C@H](O)[C@@H]1O[C@H]1O[C@H](CO)[C@@H](O)[C@H](OC(N)=O)[C@@H]1O)c1cnc[nH]1`, the Potency entry was “inactive”.

The nature of another test: qHTS for Inhibitors of the Functional Ribonucleoprotein Complex (vRNP) of Lassa (LASV) Arenavirus: Viability assay - alamar blue signal for LASV Primary Screen (AID 1347083). Also: nearly all actives have a fitted effect of over 80% in size. The note with it: cell viability, alamar blue fluorescence (LASV minigenome counter-screen); series mostly up to 57.5 µM.
For `CO[C@H]1C[C@@H]2CC[C@@H](C)[C@@](O)(O2)C(=O)C(=O)N2CCCC[C@@H]2C(=O)O[C@H]([C@H](C)C[C@@H]2CC[C@H](OCCO)[C@H](OC)C2)CC(=O)[C@H](C)C=C(C)[C@@H](O)[C@@H](OC)C(=O)[C@H](C)C[C@H](C)C=CC=CC=C1C`, the Potency is 8.6 nM (active).

In the case of `Nc1cc(C(Cl)=C(Cl)Cl)c(S(N)(=O)=O)cc1S(N)(=O)=O`, the Potency entry was “inactive”.

For the molecule `C#CC(O)(C=CCl)CC` (configuration not stated), the Potency result is “inactive”.

Take `N#C[C@H]1C[C@H]2C[C@@H]2N1C(=O)[C@@H](N)C12CC3CC(CC(O)(C3)C1)C2`: the Potency entry is “inactive”.

For `COc1cc(NS(C)(=O)=O)ccc1Nc1c2ccccc2nc2ccccc12`, the Potency is 2510 nM (active).

With `O=C(O)Cc1ccc(-c2ccccc2)cc1`, the Potency entry is “inactive”.

Turning to `CCCC(=O)O[C@]1(C(=O)CO)CC[C@H]2[C@@H]3CCC4=CC(=O)CC[C@]4(C)[C@H]3[C@@H](O)C[C@@]21C`, the Potency result is “inactive”.

Turning to `CC(=O)N1CCN(c2ccc(OC[C@H]3CO[C@](Cn4ccnc4)(c4ccc(Cl)cc4Cl)O3)cc2)CC1`, the Potency entry was “inactive”.

With `CN(C)CCc1c[nH]c2cccc(OP(=O)(O)O)c12`, the Potency result is “inactive”.

As to `CC(C)Cc1ccc(C(C)C(=O)O)cc1` (configuration not stated), the Potency entry is “inactive”.

`O=C(Nc1cccc2c(=O)cc(-c3nn[nH]n3)oc12)c1ccc(OCCCCc2ccccc2)cc1`: the Potency is 30600 nM (active).

Take `CCCCCCNC(=O)n1cc(F)c(=O)[nH]c1=O`: the Potency is 43200 nM (active).

For the molecule `COc1cccc2c1C(=O)c1c(O)c3c(c(O)c1C2=O)C[C@@](O)(C(=O)CO)C[C@@H]3O[C@H]1C[C@H](N)[C@@H](O)[C@H](C)O1`, the Potency was 1090 nM (active).

As to `COc1cc(C)nc(-n2nc(C)cc2OC)n1`, the Potency result was “inactive”.

Regarding `O=C1CN(/N=C/c2ccc([N+](=O)[O-])o2)C(=O)N1`, the Potency entry is “inactive”.

`COc1cc(C(=O)NS(=O)(=O)c2ccccc2C)ccc1Cc1cn(C)c2ccc(NC(=O)OC3CCCC3)cc12`: the Potency result is “inactive”.

On to `Cc1c(N)nc([C@H](CC(N)=O)NC[C@H](N)C(N)=O)nc1C(=O)N[C@H](C(=O)N[C@H](C)[C@@H](O)[C@H](C)C(=O)N[C@H](C(=O)NCCc1nc(-c2nc(C(=O)NCCCCN=C(N)N)cs2)cs1)[C@@H](C)O)[C@@H](O[C@@H]1O[C@@H](CO)[C@@H](O)[C@H](O)[C@@H]1O[C@H]1O[C@H](CO)[C@@H](O)[C@H](OC(N)=O)[C@@H]1O)c1cnc[nH]1`, for which the Potency result was “inactive”.

As to `COc1cc([C@@H]2c3cc4c(cc3[C@@H](O[C@@H]3O[C@@H]5CO[C@@H](c6cccs6)O[C@@H]5[C@H](O)[C@@H]3O)[C@H]3COC(=O)[C@H]23)OCO4)cc(OC)c1O`, the Potency was 1220 nM (active).
